# ± gives the standard deviation of the averaged measurements. The full ranking holds about 33,000 sequences; the median of “E-score (rank enrichment, -0.5 to 0.5)” is about -0.0028, and the highest 2% start at about 0.23. Many of the other results were omitted from the sample, so the highest values are more common in it than they were.
# Tested on: 2Sb-muMax20 (muMax20 with two 1,3-bis(methyl)benzene Cys staples, A13C/A17C and Q88C/A92C, C-terminal Lys)
# Assay: PBM 8-mer E-score (E-score (rank enrichment, -0.5 to 0.5)); higher = stronger preferential binding
# Protocol: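 Protein binding microarray (universal PBM chip covering all 10-mers in fixed probe flanks) with chemically synthesized human Max(13-93) bHLH-LZ analogs (not full-length Max) bearing noncanonical residues (hArg, Tha, Aib, Nle at 65) and aromatic Cys staples. Read-out per 8-mer (and its reverse complement): E-score (rank-based enrichment, -0.5 to 0.5) and Z-score of median probe intensity.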
row,Sequence,PBM 8-mer E-score
1,CGCCCACG,-0.0314 ± 0.056
2,AAATAAAT,0.172 ± 0.013
3,AAAAATAA,0.0834 ± 0.061
4,GGTGTCCA,0.00348 ± 0.039
5,ACATTCCA,-0.0113 ± 0.025
6,ACTTAGAA,-0.02 ± 0.04
7,ACTGTTAG,-0.0514 ± 0.065
8,CGTCTAGA,-0.162 ± 0.029
9,AGGGGGAG,-0.0302 ± 0.048
10,CTGACGCC,-0.0915 ± 0.025
11,GAAGGCGC,-0.0372 ± 0.063
12,CTTGCTGA,-0.0397 ± 0.039
13,TCCTGGAA,-0.283 ± 0.06
14,AAGATGCT,0.0039 ± 0.035
15,CAACGTGG,0.11 ± 0.044
16,ATTAATGG,0.0434 ± 0.0092
17,CCACGTTA,0.3181 ± 0.0019
18,GATAACTA,0.237 ± 0.0032
19,ACCGTCAT,0.0687 ± 0.082
20,AGTATTAG,0.147 ± 0.0055
21,CCCCACCG,0.11 ± 0.1
22,ATGTTAAC,0.306 ± 0.013
23,ACTAATTA,0.226 ± 0.024
24,GACGTGTA,-0.0568 ± 0.059
25,CTCCCACC,0.27 ± 0.025
26,AACCGGCC,-0.167 ± 0.021

row,Sequence,PBM 8-mer E-score
1,ATACAACA,0.239 ± 0.053
2,CATGCAAC,0.247 ± 0.027
3,CTTAATGC,0.234 ± 0.011
4,CCTATATC,0.0672 ± 0.019
5,ACTAATAT,0.0629 ± 0.074
6,CAGGAAAC,-0.0883 ± 0.035
7,CCCCGTCA,0.0912 ± 0.04
8,AAAAGTAC,0.239 ± 0.074
9,GAGCAACC,-0.0186 ± 0.037
10,ATAAATAT,0.239 ± 0.042
11,TACGTGGA,0.0786 ± 0.0068
12,GCATATGA,0.174 ± 0.045
13,TGAAGAAA,-0.0313 ± 0.065
14,ACACCTAT,0.0344 ± 0.0022
15,GTGGGGGA,0.0894 ± 0.033
16,AATACGTG,0.0524 ± 0.012
17,GCGTACCA,-0.0976 ± 0.0064
18,CCATTTTA,0.0822 ± 0.0077
19,GTCCGACA,-0.0883 ± 0.025
20,CACATACA,0.0172 ± 0.022
21,CAACGATA,0.0514 ± 0.023
22,ACTATATA,0.285 ± 0.058
23,CTTAACAC,0.173 ± 0.015
24,CGAATGCA,0.248 ± 0.035
25,GGCAATAC,-0.0237 ± 0.039
26,TATCCAAA,0.103 ± 0.028

row,Sequence,PBM 8-mer E-score
1,ACAGTGAT,0.142 ± 0.065
2,AAGCCCAA,0.14 ± 0.085
3,GACATGTA,0.147 ± 0.021
4,ACGGCCAA,-0.0314 ± 0.0051
5,ACGTGGGG,0.261 ± 0.045
6,AAAACGTT,0.189 ± 0.024
7,GAATACAA,0.164 ± 0.0018
8,ACGTGTAT,0.35 ± 0.016
9,AAAGTACT,0.136 ± 0.092
10,GCGAGACA,-0.0901 ± 0.089
11,GATTCCCA,-0.109 ± 0.031
12,GTTAAGTA,0.0909 ± 0.029
13,CCCATCAC,0.249 ± 0.026
14,ACGCTCTG,-0.0545 ± 0.0079
15,ACGTGTTG,0.258 ± 0.013
16,CTGACCAC,-0.0726 ± 0.025
17,ACCACGAC,-0.0523 ± 0.04
18,ACCTAGTG,0.109 ± 0.023
19,GGATGGCC,-0.241 ± 0.023
20,GGCCCGAC,-0.223 ± 0.016
21,AACACGTG,0.4538 ± 0.0037
22,CCCGCCCA,0.4 ± 0.012
23,ACACGCGG,0.145 ± 0.026
24,CCTGTTAA,0.0396 ± 0.043
25,CAATAACA,0.232 ± 0.0098
26,GTTCCGTA,-0.187 ± 0.024

row,Sequence,PBM 8-mer E-score
1,ATATGAAT,0.269 ± 0.0035
2,AGGATAAT,0.148 ± 0.024
3,GGACCAGA,-0.2186 ± 0.0017
4,CATGCATA,0.177 ± 0.0083
5,AGGGTGGC,0.0374 ± 0.1
6,CCCACGCC,-0.189 ± 0.095
7,AATAGAGC,0.0926 ± 0.04
8,ATGTCCCC,0.0908 ± 0.0075
9,CCCCCTTC,-0.174 ± 0.065
10,GAGTATTA,0.12 ± 0.024
11,ACGTGTGA,0.0598 ± 0.014
12,TGGTACAA,0.265 ± 0.021
13,AAAGGGGA,0.101 ± 0.002
14,AAGGTAAG,-0.0254 ± 0.00071
15,AATACAAC,0.218 ± 0.053
16,GTTTGAGA,-0.0465 ± 0.092
17,GCATGATA,0.214 ± 0.029
18,AGTGCGAC,-0.0265 ± 0.057
19,AGTAGGGG,0.306 ± 0.0088
20,GGTCAATA,0.238 ± 0.015
21,AAGACGTC,0.0152 ± 0.028
22,GAGGGTCA,-0.00483 ± 0.032
23,AGTAAGTA,0.126 ± 0.027
24,ATAGCAAC,0.031 ± 0.02
25,ATATTAAT,0.302 ± 0.02
26,AGGGGTTA,0.135 ± 0.04

row,Sequence,PBM 8-mer E-score
1,CACACGTC,-0.172 ± 0.057
2,AAACAAAT,0.262 ± 0.056
3,ACGTGTGC,0.2375 ± 0.00032
4,GGGGGATA,0.0584 ± 0.079
5,ACCTCCGG,-0.194 ± 0.037
6,AAGCCAAA,-0.0671 ± 0.036
7,GACAACAC,-0.0706 ± 0.0054
8,CCCCTCCC,0.297 ± 0.13
9,AGGGTTCC,-0.294 ± 0.015
10,GTAGGGGA,0.24 ± 0.067
11,GATGAAAC,0.0586 ± 0.022
12,GCGGGAAA,0.0716 ± 0.025
13,GGAGGTTA,0.0654 ± 0.011
14,ACAATTGA,0.194 ± 0.031
15,CCTTCACG,-0.013 ± 0.075
16,CACGAGAA,-0.0119 ± 0.064
17,GCTGGGAA,-0.192 ± 0.031
18,ATGCATCG,0.0238 ± 0.0075
19,ACTTTCTC,0.0106 ± 0.018
20,GCGTGCAC,0.164 ± 0.039
21,AAACGTTT,0.171 ± 0.011
22,GAAACAAA,0.301 ± 0.065
23,ATAGGCAG,0.165 ± 0.037
24,CGGTGGGA,0.00626 ± 0.078
25,ATAAGTAT,0.125 ± 0.033
26,AAATATGT,0.148 ± 0.031

row,Sequence,PBM 8-mer E-score
1,TTCAGGAA,-0.0598 ± 0.038
2,AATGAATA,0.156 ± 0.018
3,CATGATTA,0.236 ± 0.035
4,TATGCAAA,0.0419 ± 0.0014
5,ACACACAA,0.0979 ± 0.013
6,CCTGACCC,-0.146 ± 0.077
7,CACATATA,0.21 ± 0.068
8,ATAGATAG,0.204 ± 0.051
9,ACTAGTAA,0.231 ± 0.036
10,CAGGGGCA,0.0503 ± 0.027
11,AGGAGGGG,0.297 ± 0.06
12,CCTACTAG,0.0815 ± 0.034
13,ATTCATTA,0.114 ± 0.012
14,ATTCTTCA,0.00503 ± 0.029
15,TAGTAGAA,-0.0551 ± 0.015
16,CAGGTCCG,-0.237 ± 0.054
17,AAGCTTCT,0.104 ± 0.092
18,AATGGGGA,0.143 ± 0.0043
19,GTGGGATA,0.274 ± 0.071
20,TATAAATA,0.133 ± 0.019
21,ATTGTCTA,0.277 ± 0.0069
22,AGTTTATA,0.235 ± 0.044
23,ACGGAGAA,0.18 ± 0.029
24,ACGGGGTG,0.118 ± 0.023
25,CTGCATTA,0.0983 ± 0.0036
26,ATTACAGC,0.0657 ± 0.05

row,Sequence,PBM 8-mer E-score
1,CTGCACGC,0.0673 ± 0.012
2,ACCTGTCC,0.0598 ± 0.062
3,CACATACG,0.0173 ± 0.041
4,ATGTTTAC,0.195 ± 0.0024
5,ATAACATC,0.211 ± 0.049
6,AGCAGGCT,-0.169 ± 0.016
7,CACCCATA,0.21 ± 0.0057
8,GGATCTAC,-0.141 ± 0.02
9,GCATGCGC,0.112 ± 0.049
10,CCCCACAC,0.19 ± 0.13
11,CCTCTGGC,-0.104 ± 0.017
12,CACGTATA,0.0602 ± 0.053
13,GGTGGGAA,0.0964 ± 0.019
14,AATCCCGT,-0.000655 ± 0.018
15,ACCCCAGA,0.156 ± 0.044
16,GCTACTAC,0.233 ± 0.0041
17,CTCATTAA,0.154 ± 0.064
18,CCCCACCA,0.162 ± 0.035
19,TCCCATAA,0.0657 ± 0.052
20,ATTTTGTG,0.0967 ± 0.078
